# In all, about 16,000 sequences were measured (“rpm ratio (pull-down/input)”: median about 0.5, highest 2% from about 5.5 on). The entries come from a sample that favours the highest values as a whole.
# Molecular target: T1, MBP-FoxP3dN (Mus musculus, UniProt Q99JB6 188-423)
# T1 sequence: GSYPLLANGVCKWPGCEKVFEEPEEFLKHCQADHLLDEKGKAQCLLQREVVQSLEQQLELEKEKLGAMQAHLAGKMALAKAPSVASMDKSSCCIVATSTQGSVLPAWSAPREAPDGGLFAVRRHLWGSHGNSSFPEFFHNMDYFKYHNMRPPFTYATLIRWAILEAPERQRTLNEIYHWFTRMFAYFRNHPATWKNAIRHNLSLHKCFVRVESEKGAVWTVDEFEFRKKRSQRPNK
# Test: PD-seq (MBP pull-down with sequencing); 20 mM Tris-HCl pH 7.5, 100 mM NaCl, 1.5 mM MgCl2, 0.4 uM protein, 0.1 uM dsDNA library, 30 min, room temperature, amylose pull-down; high values mean tight binding
# Details: protein: recombinant; tags: His6-MBP; chain copies: 2; dsDNA, one strand shown
# How it was run: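 A fragment of mouse FoxP3 or FoxP1 without its N-terminus, carrying a His6-MBP tag and produced in E. coli, was combined at 0.4 µM with a 0.1 µM degenerate double-stranded DNA library filled in with Klenow. The mixture sat for 30 min at room temperature in Tris pH 7.5 buffer containing NaCl and MgCl2. Protein–DNA complexes were captured on amylose resin, washed three times, and the DNA was freed with proteinase K, barcoded by PCR and sequenced on Illumina. Binding is expressed as reads-per-million enrichment of pull-down over input, with replicates pooled.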
row,Sequence,binding signal
1,GATGATTGTTCTCCCAGCTGATGAATTTCTGTGTTCGAGTAAACAAATTTTCCTAATCTTTCTGTTCAAGCGCCATCTAC,0.716 RPM ratio (pull-down/input)
2,GATGATTGTTCTCCCAGCTGATGAATTGTGTTCTTCGAGTAAACAAATTTTCCTAATCTTTCTGTTCAAGCGCCATCTAC,2.39 RPM ratio (pull-down/input)
3,GATGATTGTTCTCCCAGCTGATGAATTGTTTGTATCGAGTAAACAAATTTTCCTAATCTTTCTGTTCAAGCGCCATCTAC,7.73 RPM ratio (pull-down/input)
4,GATGATTGTTCTCCCAGCTGATGAATTACTTCTATCGAGTAAACAAATTTTCCTAATCTTTCTGTTCAAGCGCCATCTAC,0.347 RPM ratio (pull-down/input)
5,GATGATTGTTCTCCCAGCTGATGAATTCCGCAATTCGAGTAAACAAATTTTCCTAATCTTTCTGTTCAAGCGCCATCTAC,4.91 RPM ratio (pull-down/input)
6,GATGATTGTTCTCCCAGCTGATGAATTGTTCTTGTCGAGTAAACAAATTTTCCTAATCTTTCTGTTCAAGCGCCATCTAC,0.412 RPM ratio (pull-down/input)
7,GATGATTGTTCTCCCAGCTGATGAATTGGTGAGGTCGAGTAAACAAATTTTCCTAATCTTTCTGTTCAAGCGCCATCTAC,0.385 RPM ratio (pull-down/input)
8,GATGATTGTTCTCCCAGCTGATGAATTATGAATGTCGAGTAAACAAATTTTCCTAATCTTTCTGTTCAAGCGCCATCTAC,1.04 RPM ratio (pull-down/input)
9,GATGATTGTTCTCCCAGCTGATGAATTTGACGTATCGAGTAAACAAATTTTCCTAATCTTTCTGTTCAAGCGCCATCTAC,1.27 RPM ratio (pull-down/input)
10,GATGATTGTTCTCCCAGCTGATGAATTTGTTGTCTCGAGTAAACAAATTTTCCTAATCTTTCTGTTCAAGCGCCATCTAC,7.77 RPM ratio (pull-down/input)
11,GATGATTGTTCTCCCAGCTGATGAATTAGTCGAGTCGAGTAAACAAATTTTCCTAATCTTTCTGTTCAAGCGCCATCTAC,0.367 RPM ratio (pull-down/input)
12,GATGATTGTTCTCCCAGCTGATGAATTAAATGCATCGAGTAAACAAATTTTCCTAATCTTTCTGTTCAAGCGCCATCTAC,2.36 RPM ratio (pull-down/input)
13,GATGATTGTTCTCCCAGCTGATGAATTGTTTTATTCGAGTAAACAAATTTTCCTAATCTTTCTGTTCAAGCGCCATCTAC,1.66 RPM ratio (pull-down/input)
14,GATGATTGTTCTCCCAGCTGATGAATTACACATATCGAGTAAACAAATTTTCCTAATCTTTCTGTTCAAGCGCCATCTAC,0.87 RPM ratio (pull-down/input)
15,GATGATTGTTCTCCCAGCTGATGAATTTGGTTGGTCGAGTAAACAAATTTTCCTAATCTTTCTGTTCAAGCGCCATCTAC,2.96 RPM ratio (pull-down/input)
16,GATGATTGTTCTCCCAGCTGATGAATTCCGCATGTCGAGTAAACAAATTTTCCTAATCTTTCTGTTCAAGCGCCATCTAC,5.82 RPM ratio (pull-down/input)

row,Sequence,binding signal
1,GATGATTGTTCTCCCAGCTGATGAATTACTCCAGTCGAGTAAACAAATTTTCCTAATCTTTCTGTTCAAGCGCCATCTAC,0.213 RPM ratio (pull-down/input)
2,GATGATTGTTCTCCCAGCTGATGAATTCTCCATGTCGAGTAAACAAATTTTCCTAATCTTTCTGTTCAAGCGCCATCTAC,0.249 RPM ratio (pull-down/input)
3,GATGATTGTTCTCCCAGCTGATGAATTCAATTGATCGAGTAAACAAATTTTCCTAATCTTTCTGTTCAAGCGCCATCTAC,1.07 RPM ratio (pull-down/input)
4,GATGATTGTTCTCCCAGCTGATGAATTAGTAAACTCGAGTAAACAAATTTTCCTAATCTTTCTGTTCAAGCGCCATCTAC,1.08 RPM ratio (pull-down/input)
5,GATGATTGTTCTCCCAGCTGATGAATTCCAAATCTCGAGTAAACAAATTTTCCTAATCTTTCTGTTCAAGCGCCATCTAC,0.26 RPM ratio (pull-down/input)
6,GATGATTGTTCTCCCAGCTGATGAATTAAAAATTTCGAGTAAACAAATTTTCCTAATCTTTCTGTTCAAGCGCCATCTAC,0.202 RPM ratio (pull-down/input)
7,GATGATTGTTCTCCCAGCTGATGAATTTAGTTGTTCGAGTAAACAAATTTTCCTAATCTTTCTGTTCAAGCGCCATCTAC,5.93 RPM ratio (pull-down/input)
8,GATGATTGTTCTCCCAGCTGATGAATTTGGTTGTTCGAGTAAACAAATTTTCCTAATCTTTCTGTTCAAGCGCCATCTAC,5.35 RPM ratio (pull-down/input)
9,GATGATTGTTCTCCCAGCTGATGAATTTTGCGTGTCGAGTAAACAAATTTTCCTAATCTTTCTGTTCAAGCGCCATCTAC,5.56 RPM ratio (pull-down/input)
10,GATGATTGTTCTCCCAGCTGATGAATTAGTTCTTTCGAGTAAACAAATTTTCCTAATCTTTCTGTTCAAGCGCCATCTAC,0.409 RPM ratio (pull-down/input)
11,GATGATTGTTCTCCCAGCTGATGAATTCACTAAATCGAGTAAACAAATTTTCCTAATCTTTCTGTTCAAGCGCCATCTAC,0.211 RPM ratio (pull-down/input)
12,GATGATTGTTCTCCCAGCTGATGAATTGCTACCATCGAGTAAACAAATTTTCCTAATCTTTCTGTTCAAGCGCCATCTAC,0.894 RPM ratio (pull-down/input)
13,GATGATTGTTCTCCCAGCTGATGAATTGTTTGCCTCGAGTAAACAAATTTTCCTAATCTTTCTGTTCAAGCGCCATCTAC,5.67 RPM ratio (pull-down/input)
14,GATGATTGTTCTCCCAGCTGATGAATTCGTCCGTTCGAGTAAACAAATTTTCCTAATCTTTCTGTTCAAGCGCCATCTAC,0.459 RPM ratio (pull-down/input)
15,GATGATTGTTCTCCCAGCTGATGAATTGTGTGCGTCGAGTAAACAAATTTTCCTAATCTTTCTGTTCAAGCGCCATCTAC,2.16 RPM ratio (pull-down/input)

# Source: article PMC12820563, “FoxP3 forms a head-to-head dimer in vivo and stabilizes its multimerization on adjacent microsatellites”
